In PubChem BioAssay (NCATS):
Several values for one entry are separate records, joined by “and”; a condition that tells them apart may be missing. Equal entries are not always repeated. Records with an inconclusive call do not appear. A call without a number means that no potency is given here. The source holds several records for some structures; these can differ, active in one and inactive in another. Activity calls are given as the source filed them. Calls come from the whole dose curve; as a rule, active = well fitted curve in the direction sought with a large enough effect; inconclusive = small, poorly fitted or top-dose-only effect, or another doubt; inactive = no such curve, though single readings can be large; an effect the other way counts as inactive or inconclusive.

Key:
[1] = Cell Viability - LYMP2-010 (AID 981);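 note: cells exposed to compound for 24 hours at 37 °C; nearly all actives have a fitted effect of over 55% in size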; note: potency is the fitted concentration of half-maximal effect
Outline: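 Steps: seed 2500 LYMP2-010 cells per well; incubate 5 hr at 37 C; add compound; incubate 24 hr at 37 C; add CellTiter-Glo, wait 30 min at room temperature; read luminescence. Concentration-response fitted to Hill equation for AC50.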

[2] = Cell Viability - LYMP2-012 (AID 982);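 note: cellular ATP by luciferase luminescence where a drop means cytotoxicity; cells exposed to compound for one day before reading; nearly all actives have a fitted effect of over 55% in size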; note: potency is the fitted concentration of half-maximal effect
[3] = Cell Viability - LYMP2-014 (AID 983);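 note: cells exposed to compound for 24 h at 37 °C; nearly all actives have a fitted effect of over 50% in size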; note: potency is the fitted concentration of half-maximal effect
Outline: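 Cells are plated at 2500/well and left 5 hr at 37 C. Compounds are added across a concentration range and incubated 24 hr at 37 C in complete medium. CellTiter-Glo is added, and luminescence is read after 30 min at room temperature.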

[4] = Cell Viability - LYMP2-016 (AID 984);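 note: cells exposed to compound for 24 hours at 37 °C; nearly all actives have a fitted effect of over 55% in size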; note: potency is the fitted concentration of half-maximal effect
Outline: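 Cells were seeded at 2500 per well and rested 5 hr before a 24 hr compound exposure at 37 C. Viability was then gauged as cellular ATP by luciferase luminescence, with AC50 values fitted to the Hill equation.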

[5] = Cell Viability - LYMP2-018 (AID 985); note: nearly all actives have a fitted effect of over 50% in size; note: potency is the fitted concentration of half-maximal effect
Outline: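 Seed 2500 lymphoblastoid cells per well, incubate 5 hr at 37 C, add compound and incubate 24 hr at 37 C, add CellTiter-Glo, wait 30 min at room temperature, then read luminescence.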

[6] = Cell Viability - LYMP2-020 (AID 986);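 note: cells exposed to compound for 24 h at 37 °C; nearly all actives have a fitted effect of over 55% in size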; note: potency is the fitted concentration of half-maximal effect
Outline: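 Seed 2500 cells per well and incubate 5 hr at 37 C. Add compounds at a concentration series and incubate 24 hr at 37 C. Add CellTiter-Glo, wait 30 min at RT, read luminescence, and fit a Hill curve for AC50.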

[7] = Cell Viability - LYMP2-022 (AID 987); note: nearly all actives have a fitted effect of over 55% in size; note: potency is the fitted concentration of half-maximal effect
Outline: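 Cells were seeded at 2500 per well, rested 5 hr at 37 C, and treated with titrated compounds for 24 hr at 37 C. Cellular ATP was then quantified by luciferase luminescence, and AC50 values were derived from Hill-modelled concentration-response curves.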

[8] = Cell Viability - LYMP2-024 (AID 988); note: nearly all actives have a fitted effect of over 60% in size; note: potency is the fitted concentration of half-maximal effect
Outline: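 qHTS cytotoxicity, human lymphoblastoid line, complete medium; 24 h cpd treatment, 37 C; CellTiter-Glo ATP luminescence readout; tetraoctylammonium bromide positive control; AC50 via Hill fit.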

[9] = Cell Viability - LYMP2-026 (AID 989);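 note: cells exposed to compound for 24 h at 37 °C; nearly all actives have a fitted effect of over 50% in size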; note: potency is the fitted concentration of half-maximal effect
Outline: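 Cells are seeded at 2500 per well and held 5 hr at 37 C. Compounds are added in concentration series for 24 hr, then CellTiter-Glo reagent is applied and luminescence read.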

[10] = Cell Viability - LYMP1-002 - Assay at 40 hr (AID 994); note: nearly all actives have a fitted effect of over 60% in size; note: potency is the fitted concentration of half-maximal effect
Outline: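 Cells are plated at 2500 per well and rested 5 hr at 37 C. Compounds are added and incubated 40 hr at 37 C. CellTiter-Glo reagent is added for 30 min at room temperature before luminescence is read.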

[11] = biological target: Alpha-galactosidase A (Homo sapiens) (UniProt P06280); experiment: Counterscreen for Glucocerebrosidase Inhibitors: qHTS Assay for Human alpha-Galactosidase at pH 4.5 (AID 992)
Outline: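 Each compound is preincubated briefly with 2 nM enzyme before substrate addition (80 uM); plates then sit 20 min at ambient temperature, are quenched with 1M NaOH/1M glycine, and read fluorometrically.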

[12] = biological target: alpha-glucosidase (Oryza sativa, rice) (UniProt Q653V4); experiment: Counterscreen for Glucocerebrosidase Inhibitors: qHTS Assay for Rice alpha-Glucosidase at pH 5.0 (AID 997)
Outline: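 Endpoint fluorogenic assay at pH 5.0: compounds (0.7 nM to 77 uM) titrated against 4 nM rice enzyme and 400 uM 4-MU-alpha-glucoside for 20 min at room temperature; NaOH/glycine stop, read ex 365/em 440 nm, Hill-fitted AC50.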

Chain of Alpha-galactosidase A (Homo sapiens) (P06280 whole entry, looked up): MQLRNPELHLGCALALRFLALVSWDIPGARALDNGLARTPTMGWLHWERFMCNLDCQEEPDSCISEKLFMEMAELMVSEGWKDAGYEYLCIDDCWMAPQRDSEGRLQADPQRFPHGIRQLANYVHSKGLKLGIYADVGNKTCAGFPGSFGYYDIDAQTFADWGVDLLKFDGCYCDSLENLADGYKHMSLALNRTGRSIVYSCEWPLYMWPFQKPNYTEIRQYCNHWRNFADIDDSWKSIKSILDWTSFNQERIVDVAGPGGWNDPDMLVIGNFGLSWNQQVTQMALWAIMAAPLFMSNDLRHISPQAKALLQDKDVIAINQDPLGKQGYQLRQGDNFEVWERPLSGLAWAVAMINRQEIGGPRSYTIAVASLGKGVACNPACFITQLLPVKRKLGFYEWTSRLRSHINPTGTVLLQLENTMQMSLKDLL

Compound | Potency [1] | Potency [2] | Potency [3] | Potency [4] | Potency [5] | Potency [6] | Potency [7] | Potency [8] | Potency [9] | Potency [10] | outcome [11] | outcome [12]
O=CC=O | inactive | inactive | inactive | inactive | inactive | inactive | inactive | inactive | inactive | inactive | – | –
Clc1ccccc1Cl | inactive | inactive | inactive | inactive | inactive | inactive | inactive | inactive | inactive | inactive | – | –
ClC(Cl)(Cl)Cl | inactive | inactive | inactive | inactive | inactive | inactive | inactive | inactive | inactive | inactive | – | –
CCCN1CCc2cc(O)cc3c2[C@H]1Cc1ccc(O)c(O)c1-3 | – | – | – | – | – | – | – | – | – | – | inactive | inactive
[O]=[Cd] | inactive | inactive | inactive | inactive | inactive | inactive | inactive | inactive | inactive | inactive | – | –
CC(C)CCON=O | inactive | inactive | inactive | inactive | inactive | inactive | inactive | inactive | inactive | inactive | – | –
CCCCCl | inactive | inactive | inactive | inactive | inactive | inactive | inactive | inactive | inactive | inactive | – | –
Clc1ccc(N2C[C@H]3CC[C@@H](C2)N3)nn1 | – | – | – | – | – | – | – | – | – | – | inactive | –
CC(C)Nc1ccc(Nc2ccccc2)cc1 | 25.1 µM (active) | 25.1 µM (active) | 39.8 µM (active) | 31.6 µM (active) | 20 µM (active) | 25.1 µM (active) | 15.8 µM (active) | 12.6 µM (active) | 39.8 µM (active) | 50.1 µM (active) | – | –
O=[N+]([O-])c1ccccc1 | inactive | inactive | inactive | inactive | inactive | inactive | inactive | inactive | inactive | inactive | – | –
COC1=CC(=O)O[C@@H](/C=C/c2ccccc2)C1 | inactive | inactive | inactive | inactive | inactive | inactive | inactive | inactive | inactive | inactive | – | –
CCOC(=O)c1ccccc1C(=O)OCC | inactive | inactive | inactive | inactive | inactive | inactive | inactive | inactive | inactive | inactive | – | –
[O]=[Cr](=[O])([OH])[O][Cr](=[O])(=[O])[OH] | 10 µM (active) and 7.94 µM (active) | 12.6 µM (active) and 15.8 µM (active) and 7.94 µM (active) | 12.6 µM (active) and 15.8 µM (active) and 10 µM (active) | 10 µM (active) and 12.6 µM (active) | 7.94 µM (active) and 12.6 µM (active) | 15.8 µM (active) and 10 µM (active) | 10 µM (active) and 12.6 µM (active) and 7.94 µM (active) | 12.6 µM (active) and 15.8 µM (active) and 10 µM (active) | 15.8 µM (active) and 20 µM (active) and 12.6 µM (active) | inactive and 39.8 µM (active) | – | –
O=[N+]([O-])c1ccc(F)c([N+](=O)[O-])c1 | – | inactive | inactive | inactive | – | inactive | – | – | inactive | inactive | – | –
Oc1cc(Cl)c(Cl)cc1Cl | inactive | inactive | inactive | inactive | inactive | inactive | inactive | – | inactive | inactive | – | –
CN1CCc2cc(O)cc3c2[C@H]1Cc1ccc(O)c(O)c1-3 | – | – | – | – | – | – | – | – | – | – | inactive | –
C[C@]12CCC(=O)C[C@@H]1CC[C@@H]1[C@@H]2CC[C@]2(C)[C@@H](O)CC[C@@H]12 | inactive | inactive | inactive | inactive | inactive | inactive | inactive | inactive | inactive | inactive | – | –
O=C(O)C(Cl)(Cl)Cl | inactive | inactive | inactive | inactive | inactive | inactive | inactive | inactive | inactive | inactive | – | –
